Measured values reported in PubChem BioAssay AID626 (Vanderbilt High Throughput Screening Facility, 2007).
Screen size: about 64,000 compounds; about 1,900 (3%) were called active.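 The calls were made as follows: active = fluorescence rise, raw or as B-score row- and column-corrected plate score, outside the 99.7% band of its plate's samples, either direction; inactive = the rest.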 Shown is part of a subset that was picked to be rich in actives.

test system: Muscarinic acetylcholine receptor M1; assay: direct activation of M1 receptor calcium signal – CHO-M1 cells, Fluo-4 calcium, agonist mode, primary screen (AID 626); conditions: Fluo-4 calcium fluorescence, at 10 µM, active compounds read high

B-score, active:
Cn1c(=O)c2c(nc(SCC(=O)Nc3ccccc3N3CCCCC3)n2C)n(C)c1=O 6.49
COc1ccc(C(C(O)C(=O)c2c[nH]c3ccccc23)N2CCN(c3ccccc3)CC2)cc1 (stereo not given) 3.3
c1cnn(-c2cc(N3CCOCC3)ncn2)c1 -2.54
Fc1ccc2[nH]c3c(N4CCSCC4)ncnc3c2c1 12.1
CCN=C1SC(CC(=O)Nc2ccc(C)cc2)C(=O)N1CC (stereo not given) 5.15
CCOC(=O)C1CCCN(Cc2nc(N)nc(Nc3ccc(C)cc3)n2)C1 (stereo not given) 35.2
Cc1nc2ccccc2c2oc(C(=O)NCC3CCCO3)cc12 (stereo not given) 2.93
O=C(NCc1ccccn1)c1ccc2nc(-c3ccco3)c(-c3ccco3)nc2c1 3.06
O=C(O)c1ccc(COCC(F)(F)F)cc1 3

B-score, inactive:
COC(=O)c1cn(C)c2ccc(S(=O)(=O)N3CC(C)CC(C)C3)cc2c1=O (stereo not given) -0.784
Cc1cccn2c(=O)c3cc(C(=O)NCc4ccccn4)n(C)c3nc12 -0.541
Cc1nn(C(=O)c2ccoc2C)c(N)c1-c1ccccc1 0.366
COc1cccc(N2C(=O)C3CCCN3C2c2ccc(F)cc2)c1 (stereo not given) -0.0377
COc1ccccc1CNC(=O)CCCNS(=O)(=O)c1cccc2nsnc12 -0.144
COCCN1C(=O)c2oc3c(C)cc(C)cc3c(=O)c2C1c1cccc(O)c1 (stereo not given) 0.00288
Cc1nc2cc(S(=O)(=O)C(F)(F)F)ccc2s1 0.0196
Cn1c(=O)[nH]c(=O)c2c1nc(NCCCn1ccnc1)n2Cc1cccc(Br)c1 0.757
N#Cc1c(NC(=O)CCCN2C(=O)c3ccccc3C2=O)oc(-c2ccccc2)c1-c1ccccc1 -0.449
O=C(CN1CCN(c2nc(-c3ccccc3)cs2)CC1)NCc1ccc2c(c1)OCO2 -0.269
Cc1ccc(CNC(=O)CN2CCN(Cc3ccc(Cl)cc3)C2=O)cc1 -0.559
CCCn1c(=O)c(-c2ccccc2)c(O)c2ccccc21 0.287
Cc1ccc2oc(=O)c3cnn(CC(=O)N4CCCCCC4)c3c2c1 0.0625
CC(C)C(NC(=O)OCc1ccccc1)C(=O)OCC(=O)N1C(C)CCCC1C (stereo not given) -0.582
CC(C)n1c(SCC(=O)Nc2ccccc2N2CCCCC2)nc2c1c(=O)n(C)c(=O)n2C 0.367
CS(=O)(=O)N(CC(=O)N1CCOCC1)c1ccc2c3c(cccc13)CC2 0.155
CCOC(=O)c1c(C2CC2)csc1NC(=O)CSCc1c(C)noc1C 0.602
Cc1ccc2cc(C#N)c(SCC(=O)NCC3CCCO3)nc2c1C (stereo not given) 0.58
Cc1cccc(C)c1NC(=O)N1CC=C(n2c(=O)[nH]c3ccccc32)CC1 1.14
COC(=O)c1cc(C(=O)CSc2nc(C)cc(C)n2)ccc1O -0.00415
O=C(CNS(=O)(=O)c1ccc(Br)s1)NCc1ccc2c(c1)OCO2 -0.057
COc1cccc(OCCOc2cccc(/C=N/n3cnnc3)c2)c1 0.112
COc1ccc(-c2c3c(=O)n(C)c(=O)n(C)c3cn2NC(C)=O)cc1 0.218
CC1CCCC(C)N1CCCNC(=O)c1cc2c(=O)n(C)c3ccccc3c2n1C (stereo not given) 0.176
CCc1ccc2oc(-c3ccc(N)cc3)nc2c1 0.427
Cc1nc2nc(CSc3nc4ccccc4s3)cc(=O)n2[nH]1 0.684
Cc1ccc(NC(=O)CCN2CCc3ccccc3C2)cc1 -0.165
O=C(Nc1cc(N2CCOCC2)ncn1)NC1(C(F)(F)F)Oc2ccc(Cl)cc2O1 (stereo not given) 0.249
Cc1cc(C)cc(OCc2nnc(SCC(=O)Nc3ccccc3)o2)c1 0.534
O=C(c1ccccc1)N1CCN(C(=O)N2CCCCC2)CC1 -0.157
COc1ccc(-c2ccc(-c3noc(-c4ccncc4)n3)c(OC)n2)cc1 -0.565
Cc1onc(-c2ccccc2Cl)c1C(=O)NCCn1ccc2ccccc21 -0.0968
CC(=O)Nc1ccc(S(=O)(=O)NCCc2ccccc2)cc1 -0.0675
CC(=O)N(CN1C(=O)C2CC=CCC2C1=O)c1cccc(Cl)c1 (stereo not given) -1.96
COCCCNC(=O)c1c(F)c(F)c(F)c(F)c1F 0.0183
Cc1nc2ccc(S(=O)(=O)NC(C(=O)N3CCCCCC3)C(C)C)cc2s1 (stereo not given) 0.688
Cc1nc2sc(C(c3ccco3)N3CCC4(CC3)OCCO4)c(O)n2n1 (stereo not given) -0.0511
CCOC(=O)c1cc2n(c1C)-c1ccccc1C2=O 0.122
Cc1nc2c(c(=O)n1Cc1ccco1)c1nc3ccccc3nc1n2Cc1ccccc1 -1.33
CC1=NCCN1S(=O)(=O)c1ccc(Br)c(C)c1 0.66
COc1ccc(S(=O)(=O)N2CCN(C(=O)c3cccs3)CC2)cc1OC -1.5
